Measured values taken from PubChem BioAssay (EPA / NIEHS).
Results filed as inconclusive are left out. Active and inactive are the calls of the source. Rule for the calls: active = hit-call score of the fitted dose curve at least 0.9, where 1 is the maximum; inconclusive = response in the unintended direction; inactive = score below 0.9.

target: human Serotonin, 5-Hydroxytryptamine Receptor 2A (5HT2A), HTR2A (gene 3356) (UniProt P28223); test: NVS_GPCR_h5HT2A: NovaScreen (NVS) G Protein-Coupled Receptor Assay for human Serotonin, 5-Hydroxytryptamine Receptor 2A (5HT2A) (AID 2283249)
Method: NVS_GPCR_h5HT2A is a biochemical, single-readout assay that uses extracted gene-proteins from Human cortex in a tissue-based cell-free assay. Measurements were taken 1.5 hours after chemical dosing in a 48-well plate.NVS_GPCR_h5HT2A is one of one assay component(s) measured or calculated from the NVS_GPCR_h5HT2A assay. It is designed to make measurements of radioligand binding, a form of binding reporter, as detected with scintillation counting signals by Filter-based radiodetection technology.Data from the assay component NVS_GPCR_h5HT2A was analyzed into 1 assay endpoint. This assay endpoint, NVS_GPCR_h5HT2A, was analyzed in the positive analysis fitting direction relative to DMSO as the negative control and baseline of activity. Using a type of binding reporter, loss-of-signal activity can be used to understand changes in the binding as they relate to the gene HTR2A. Furthermore, this assay endpoint can be referred to as a primary readout, because the performed assay has only produced 1 assay endpoint. To generalize the intended target to other relatable targets, this assay endpoint is annotated to the gpcr intended target family, where the subfamily is rhodopsin-like receptor.
Binding assays used specific radioligands (tritiated, iodinated) with non-radioactive competitive displacement ligands in agonist or antagonist protocols (as indicated) and various reference compounds and inhibitors to titrate specific binding to receptors and transporters. Most enzyme assays (CYPs, kinases, phosphatases, proteases, HDACs) used recombinant protein and specific substrates (fluorescence mostly, some colorimetric and radioactive) and inhibitors, followed by a biochemical separation of substrate and product. All assays for the biochemical HTS were initially run in duplicate at a single concentration (10 uM for CYP450 assays and 25 uM for all others). […] Each assay was run with positive and negative controls, and concurrent controls on every plate. […]

human Serotonin, 5-Hydroxytryptamine Receptor 2A (5HT2A), HTR2A (gene 3356), sequence (P28223 whole entry, looked up): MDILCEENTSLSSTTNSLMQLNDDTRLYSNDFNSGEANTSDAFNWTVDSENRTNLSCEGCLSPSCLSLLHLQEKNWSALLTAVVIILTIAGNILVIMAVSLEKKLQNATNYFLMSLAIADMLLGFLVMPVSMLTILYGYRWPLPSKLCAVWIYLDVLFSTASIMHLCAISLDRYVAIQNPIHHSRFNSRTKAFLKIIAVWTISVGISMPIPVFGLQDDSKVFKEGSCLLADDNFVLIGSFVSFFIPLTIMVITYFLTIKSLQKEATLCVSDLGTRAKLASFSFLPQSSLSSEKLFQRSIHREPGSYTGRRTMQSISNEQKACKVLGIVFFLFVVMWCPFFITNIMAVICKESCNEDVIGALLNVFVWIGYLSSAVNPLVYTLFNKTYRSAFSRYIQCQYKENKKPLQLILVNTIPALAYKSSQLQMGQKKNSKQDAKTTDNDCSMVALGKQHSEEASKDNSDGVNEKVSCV

Compound | outcome | AC50
Cc1cccc(C)c1N | inactive | –
Oc1ccc(C(c2ccc(O)cc2)(C(F)(F)F)C(F)(F)F)cc1 | – | 10.4 µM (active)
CCCCCCCCCC[N+](C)(C)CCCCCCCCCC | – | 5 µM (active)

test system: guinea pig Muscarinic, Peripheral (Mperiperal) Receptor, Non-selective Binding, gene 100379235; test: NVS_GPCR_gMPeripheral_NonSelective: NovaScreen (NVS) G Protein-Coupled Receptor Assay for guinea pig Muscarinic, Peripheral (Mperiperal) Receptor, Non-selective Binding (AID 2283250)
Summary of the method: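 Screened in duplicate at 25 uM, hits retested in concentration series to 50 uM max, using bladder membrane radioligand displacement from guinea pig. Filtration and scintillation counting 1 h post-dose, fitted relative to DMSO.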

Compound | outcome | AC50
O=C(N[C@H]1CN2CCC1CC2)c1cc2ccoc2cn1 | inactive | –
Oc1ccc(C(c2ccc(O)cc2)(C(F)(F)F)C(F)(F)F)cc1 | – | 13.6 µM (active)
CCCCCCCCCC[N+](C)(C)CCCCCCCCCC | – | 25 µM (active)
